In the library only some 7.4% were active in any assay of this set; here they are far more common.
ELG1 genotoxic: inducers of genotoxicity in HEK293T ELG1-luciferase cells | AID 504466 | HEK293T ELG1-luciferase reporter, luminescence, 16 h | 330,000 tested, 1.3% active | Potency, µM (highest dose often 46 µM), for the others: at the top dose activity change, positive = activation, actives largely listed as activators; further: % of control where 0% means no effect; nearly all actives have a fitted effect of over 60% in size
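Screening used a luciferase reporter fused to human ELG1 in HEK293T cells. Luminescence was read on a CCD plate imager after 16 hr exposure and 30 min ONE-Glo incubation.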
p53 reactivation: restores transcriptional activity of mutant p53; H1299 p53-A138V BP100-luciferase reporter, luminescence, 24 h; Potency, µM (top dose mostly 92.2 µM), for the others: at the top dose activity change, positive = activation, usual class: activators; 320,000 tested, 0.063% active; AID 504706; further: % of control where 0% means no effect; nearly all actives have a fitted effect of over 45% in size
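p53-null H1299 cells stably carrying temperature-sensitive p53-A138V and a BP100-luciferase reporter were pinned with compounds (4-point, 1:5 series) and held 24 hrs at 37 deg C. Luminescence was read 10 min after detection reagent.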
Rab9 promoter act: Rab9 promoter activation | Huh7 Rab9 promoter-luciferase reporter, luminescence, 24 h | Potency, µM (top dose mostly 9.22 µM), without a hit: top-dose activation, negative = inhibition, hits mostly activators | 320,000 tested, 2.8% active | AID 485297; further: % of control where 0% means no effect; nearly all actives have a fitted effect of over 60% in size
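Cells were plated at 1500 per well in reduced-serum medium with 10% FBS and left 2 h. Compound in DMSO was then added for 24 h at 37 °C. Reporter signal was read by luminescence after 10 min with luciferase detection reagent.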
NPC1 promoter act: activates the NPC1 promoter. Huh7 NPC1 promoter luciferase reporter, 24 h. Potency, µM (titrated, usually from 9.22 µM), for the others: top-dose activation, usual class: activators. 320,000 tested, 2.4% active; further: % of control where 0% means no effect; nearly all actives have a fitted effect of over 60% in size
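Cells: Huh7 expressing luciferase under the NPC1 promoter, 1500/well. Seeded 2 h, compound added, incubated 24 h at 37 °C. Luciferase reagent, 10 min ambient, then luminescence.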
FLuc modulator: firefly luciferase modulation, counter-screen for miR-21 project; purified FLuc, Km substrates, luminescence inhibition; Potency, µM (top dose mostly 57.5 µM), for the others: at the highest dose activity change, negative = inhibition, actives largely listed as inhibitors; 360,000 tested, 6.9% active; AID 588342;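 further: plate controls were vehicle for no effect and reference inhibitor for full effect; nearly all actives have a fitted effect of over 55% in size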
Target sequence (P08659 whole entry, looked up): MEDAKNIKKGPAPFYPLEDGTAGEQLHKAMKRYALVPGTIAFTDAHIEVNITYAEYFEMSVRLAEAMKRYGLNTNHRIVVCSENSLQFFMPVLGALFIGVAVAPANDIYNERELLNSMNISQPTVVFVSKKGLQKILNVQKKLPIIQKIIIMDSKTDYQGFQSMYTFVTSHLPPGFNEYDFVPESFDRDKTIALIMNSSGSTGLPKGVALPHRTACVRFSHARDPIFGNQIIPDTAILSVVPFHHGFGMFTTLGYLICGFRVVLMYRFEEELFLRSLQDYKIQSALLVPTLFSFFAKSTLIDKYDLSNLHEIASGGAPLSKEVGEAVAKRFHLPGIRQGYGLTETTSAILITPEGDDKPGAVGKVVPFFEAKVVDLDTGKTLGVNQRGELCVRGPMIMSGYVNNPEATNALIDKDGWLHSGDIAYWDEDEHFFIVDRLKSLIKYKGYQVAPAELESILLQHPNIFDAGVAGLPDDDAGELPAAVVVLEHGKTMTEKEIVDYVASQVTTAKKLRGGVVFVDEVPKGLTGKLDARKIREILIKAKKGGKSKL
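Purified P. pyralis luciferase (10nM final) with 10uM D-luciferin and 10uM ATP (Km levels) in 50mM Tris acetate pH 7.5, 10mM Mg acetate, 0.01% Tween-20, 0.05% BSA; qHTS 6-point titration, ~60 µM downward; luminescence read.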
SMN2 splice up: SMN2 splice variant enhancement | HEK293 SMN2-luciferase splicing reporter, luminescence, 30-36 h | Potency, µM (titrated, usually from 46.1 µM), without a hit: at the top dose activity change, positive = activation, actives largely listed as activators | 210,000 tested, 2.8% active | AID 1458; further: % of control where 0% means no effect; nearly all actives have a fitted effect of over 55% in size
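HEK293 cells carry an SMN2 minigene-luciferase reporter in which exon 7 inclusion puts luciferase in frame. Cells were seeded at 2000 cells/well, attached for 10-12 hours, then exposed to compounds for 30-36 hours at 37C before ONE-Glo luminescence.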
Starred values were filed as active, the others as inactive; ? = inconclusive; · = no result given; [ ] = dose if it differs, or a comment. The call rests on the fitted dose curve; in most records, active means well fitted curve in the direction sought with a large enough effect; inconclusive means small, poorly fitted or top-dose-only effect, or another doubt; inactive means no such curve, though single readings can be large; an effect the other way counts as inactive or inconclusive. Potency means the concentration at half of the fitted maximal effect.

SMILES	ELG1 genotoxic	p53 reactivation	Rab9 promoter act	NPC1 promoter act	FLuc modulator	SMN2 splice up
COc1ccc2c(c1)C(=O)[C@@H](OC(=O)N[C@H]1CCCc3ccccc31)[C@H](c1ccc(OC)c(Br)c1)O2	·	·	·	·	·	-7.1%
COc1cccc(C(=O)N2CCCc3ccccc32)c1	0.1%	0.5%	6.2%	-2.6%	0.1%	?
CCOc1ccccc1/C=C/c1cc(C(=O)O)c2ccccc2n1	9.8%	9.1%	13.5%	21.8%	13.5µM*	·
Cc1ccc(CSc2nc3ccc(NC(=O)CC(C)C)cc3s2)cc1	·	·	·	·	-10.9%	·
CCCn1c(C)nc2c(NC3CCN(Cc4ccccc4)C3)nc(C)nc21 (stereo not given)	·	·	·	·	·	-15.9%
COc1ccc(N/N=C(/N=Nc2nc(C)cc(=O)[nH]2)c2ccccc2)cc1	2.59µM*	?	-8.5%	?	4.26µM*	-61.7%
COc1cccc(C(=O)NCC(=O)OCc2ccc(F)cc2Cl)c1	0.9%	10.1%	-6.8%	0.4%	16.9µM*	-2.3%
COc1ccc(-n2ccnc2CN2CCCC(CO)(Cc3cccc(OC)c3)C2)cc1 (stereo not given)	-8.7%	-1.3%	1.5%	-2.8%	23.9µM*	·
Cc1ccc(F)cc1NC(=O)CCc1c(C)nn(-c2ccc(N3CCCCC3)nn2)c1C	8.0%	?	30.0%	?	10.7µM*	·
O=C1C=C(c2cc3ccccc3s2)C[C@@H](c2ccc3c(c2)OCO3)C1	2.4%	4.3%	-7.0%	0.1%	1.4%	·
CCOC(=O)C(Cc1c[nH]c2ccccc12)NC(=O)c1ccccc1Br (stereo not given)	?	-9.8%	24.1%	25.9%	0.675µM*	·
CC(C)(C)C(=O)Cn1c(=O)n(-c2ccc(Cl)c(Cl)c2)c(=O)c2c3c(sc21)CCCC3	·	·	·	·	-6.5%	-2.4%
CCOc1ccc(-c2ccc(SCC(=O)Nc3nnc(C)s3)nn2)cc1	0.2%	-2.2%	?	?	0.301µM*	?
Cc1cc(C(=O)COC(=O)c2cccnc2Cl)c(C)n1CC1CCCO1 (stereo not given)	0.517µM*	-8.9%	?	?	0.239µM*	10.7%
CC(C)CS(=O)(=O)C1=NSC2=NC(=O)/C(=C\c3ccc(OC(=O)c4ccco4)cc3)C(=N)N21	0.7%	14.7%	2.3%	9.2%	?	·
CC1=NN(c2ccc(S(=O)(=O)O)cc2)C(=O)/C1=C\c1ccc(Cl)cc1	·	·	·	·	·	-0.8%[9.22 µM]
C/C(=C\c1ccccc1)C(=O)n1nnc2ccccc21	1.1%	-0.2%	7.9%	-1.2%	19µM*	-3.1%
CC(NC(=O)C1CCN(C(=O)c2ccc(-n3ccc4ccccc43)s2)CC1)c1ccccc1 (stereo not given)	·	·	·	·	13.5µM*	·
COC(=O)c1nc(NC(=O)C(C)(C)C)n[nH]1	5.4%	13.2%	-4.4%	-2.4%	23.9µM*	2.0%
O=C(NN=C1CCCCCC1)c1cn(-c2ccccc2)nc1-c1ccccc1	0.0%	2.3%	0.9%	-3.1%	15.1µM*	-28.5%
CSc1nc2ccc(NC(=O)c3ccc(=O)[nH]c3)cc2s1	13.7%	-3.3%	12.1%	1.2%	?	·
O=C(NCCC1=CCCCC1)c1cnsn1	16.4µM*	?	?	26.8%	?	26.0%
O=C(/C=C/c1ccco1)Nc1ccccc1C(=O)O	10.3µM*	0.8%	2.82µM*	2µM*	2.69µM*	12.6µM*
CC(C)Oc1ccc(C(=O)Nc2cccc3cccnc23)cc1	9.9%	1.5%	20.2%	11.1%	10.7µM*	·
COc1cc(C)c(NC(=S)Nc2ccc(C)c(Cl)c2)cc1OC	-1.4%	2.3%	0.1%	-2.2%	5.4%	-12.9%
SMILES	ELG1 genotoxic	p53 reactivation	Rab9 promoter act	NPC1 promoter act	FLuc modulator	SMN2 splice up
N=C(N)SCC(=O)O	·	·	·	·	·	-14.6%[9.22 µM]
CN(C)C(=O)c1ccc(NC(=O)COc2cccc3c2OC(C)(C)C3)cc1	0.3%	1.1%	-5.2%	-0.6%	-2.1%	·
COc1ccc(O)c(-c2cc(-c3cccs3)[nH]n2)c1	6.7%	?	?	12.2%	21.3µM*	?
O=[N+]([O-])c1ccccc1N/N=C/c1c[nH]c2ccccc12	4.11µM*	13.8%	1.5%	?	4.26µM*	12.6µM*
CC(=O)O[C@H]1CC[C@@]2(C)[C@@H](CC[C@H]3[C@H]2CC(=O)[C@@]2(C)[C@@H]3C[C@H]3CC(C)=CC(=O)[C@H]32)C1	·	·	·	·	·	12.5%[9.22 µM]
Fc1ccc(-c2nnc(-c3ccc(Cl)cc3Cl)o2)cc1	1.64µM*	?	0.316µM*	0.224µM*	0.477µM*	1µM*
CN1C(=O)N(C)C2=NNC=NC2(O)C1=O (stereo not given)	·	·	·	·	·	-74.0%
COc1ccc(-c2cccc(C(=O)Nc3cccc(C(=O)O)c3)c2)cc1	?	?	3.16µM*	3.16µM*	12µM*	14.1µM*
CN(C)S(=O)(=O)c1ccc2c(c1)nnn2CCNC(=O)Nc1ccc(Cl)cc1	·	·	·	·	-2.1%	·
COCCCNC(=O)Cn1c(=O)nc(-c2ccccc2)c2ccccc21	·	·	·	·	-0.7%	·
O=c1c2ccccc2nc(N/N=C/c2ccc(O)cc2)n1O	-0.6%	?	0.0%	0.5%	2.39µM*	12.7%
COc1ccc(-c2cc3c(=O)n(CC(=O)NCc4cccnc4)ncn3n2)cc1	?	·	3.55µM*	1.58µM*	2.13µM*	·
COc1ccc(-c2nc3ncccn3c2Br)cc1	?	12.2%	2.51µM*	?	15.1µM*	·
COc1ccc(Nc2ncnc3c2c(C)c(C)n3CCO)cc1	8.2µM*	?	1.58µM*	1µM*	5.36µM*	·
CCc1ccc(-c2nc3cc(NC(=O)c4ccc(C)c(C)c4)ccc3o2)cc1	·	·	·	·	-1.5%	-21.6%
Cn1c(NCCO)nc2c1c(=O)n(Cc1ccccc1Cl)c(=O)n2C	·	·	·	·	0.4%	3.7%
O=C(c1cccc([N+](=O)[O-])c1)c1cc2ccccc2o1	-1.5%	19.9%	16.6%	9.3%	?	-14.7%
Cc1c(C(=O)Nc2nnc(C3CC3)s2)oc2ccccc12	?	5.01µM*	2.24µM*	3.55µM*	4.78µM*	·
C=Cc1ccc(Cn2c(C(=O)O)c(CNCc3ccc(F)cc3)c3ccc(C)cc32)cc1	·	·	·	·	-1.8%	·
CC(=O)Nc1cccc(NC(=O)c2cc3ccccc3o2)c1	5.8µM*	?	?	3.55µM*	3.38µM*	11.2µM*
COc1ccc(OC)c(C2C(C(C)=O)=C(C)Nc3ncnn32)c1 (stereo not given)	4.3%	12.9%	-3.0%	5.4%	2.4%	·
Cc1ccc(OCCNC(=O)c2ccc3ccccc3n2)cc1	21.1%	7.9%	3.5%	-5.6%	?	·
CN(Cc1nc(-c2ccccn2)no1)S(=O)(=O)c1ccc(Br)cc1	6.0%	-13.3%	-2.2%	-0.9%	-0.7%	-19.0%
CC(C)=NNc1nc(-c2ccccc2)cs1	?	?	12.3%	15.6%	19µM*	-16.6%
Cc1cccc(NC(=O)c2c(C)nn(-c3ccccc3)c2Cl)c1	10.6%	1.4%	?	?	13.5µM*	18.8%
Nc1nonc1-n1nnc(C(=O)N/N=C/c2ccc3c(c2)OCO3)c1-c1ccccc1	-7.5%	-2.4%	0.1%	-2.0%	?	·
